# From PubChem BioAssay
# “And” between values parts separate entries of the source, which are not always exact repeats. Equal entries are not always repeated. Inconclusive results are not listed. For some of these results: Measured potencies and affinities stand elsewhere. The source made the active and inactive calls. Unless noted, the rule behind the calls is not given here.
# How the values were obtained:
# [1] = target: ATP-dependent translocase ABCB1 (Homo sapiens) (UniProt P08183); test: MDR1 (ABCB1) efflux transporter inhibition, cell-based (AID 377; in the data active = fluorescence slope change above about 50%); details: MDR1-expressing cells, fluorescent substrate accumulation slope; stronger effect = higher value; concentration not given here
# Chain of ATP-dependent translocase ABCB1 (Homo sapiens) (P08183 whole entry, looked up): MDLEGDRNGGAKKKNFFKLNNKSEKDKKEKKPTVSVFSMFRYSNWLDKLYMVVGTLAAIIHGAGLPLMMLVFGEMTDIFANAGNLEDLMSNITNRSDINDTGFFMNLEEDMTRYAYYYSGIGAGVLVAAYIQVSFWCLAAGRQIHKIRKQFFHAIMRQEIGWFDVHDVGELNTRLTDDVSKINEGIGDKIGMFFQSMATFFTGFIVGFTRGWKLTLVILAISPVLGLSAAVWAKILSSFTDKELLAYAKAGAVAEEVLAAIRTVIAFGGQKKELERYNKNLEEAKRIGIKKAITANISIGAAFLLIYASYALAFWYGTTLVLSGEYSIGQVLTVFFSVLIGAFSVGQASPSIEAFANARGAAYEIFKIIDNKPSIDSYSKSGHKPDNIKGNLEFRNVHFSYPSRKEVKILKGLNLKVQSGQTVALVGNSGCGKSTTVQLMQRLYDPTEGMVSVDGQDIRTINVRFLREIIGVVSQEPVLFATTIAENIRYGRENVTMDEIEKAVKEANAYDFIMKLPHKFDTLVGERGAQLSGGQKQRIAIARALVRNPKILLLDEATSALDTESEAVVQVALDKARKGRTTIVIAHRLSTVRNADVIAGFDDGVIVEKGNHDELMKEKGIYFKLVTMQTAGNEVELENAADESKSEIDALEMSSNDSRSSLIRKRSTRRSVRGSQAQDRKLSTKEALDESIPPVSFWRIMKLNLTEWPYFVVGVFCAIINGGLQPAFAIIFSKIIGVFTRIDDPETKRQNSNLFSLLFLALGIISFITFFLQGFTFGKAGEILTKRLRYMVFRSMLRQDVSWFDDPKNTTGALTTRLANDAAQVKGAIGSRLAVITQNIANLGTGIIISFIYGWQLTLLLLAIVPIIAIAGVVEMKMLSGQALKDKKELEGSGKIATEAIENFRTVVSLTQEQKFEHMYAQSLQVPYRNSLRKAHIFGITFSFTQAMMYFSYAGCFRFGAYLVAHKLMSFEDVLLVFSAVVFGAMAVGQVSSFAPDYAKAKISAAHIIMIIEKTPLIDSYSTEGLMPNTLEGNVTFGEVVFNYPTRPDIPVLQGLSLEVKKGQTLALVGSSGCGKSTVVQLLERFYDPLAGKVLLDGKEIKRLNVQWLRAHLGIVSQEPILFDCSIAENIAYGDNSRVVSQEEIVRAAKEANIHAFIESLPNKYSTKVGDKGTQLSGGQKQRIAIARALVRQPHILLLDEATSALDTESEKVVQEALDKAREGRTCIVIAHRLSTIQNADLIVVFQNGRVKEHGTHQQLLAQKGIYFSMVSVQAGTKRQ
# [2] = polyglutamine-triggered caspase-3 activation inhibitors, cell-based (AID 1583); details: polyglutamine-induced caspase-3 activation, cell assay; stronger effect = higher value;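 tested at 10 µM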
# [3] = suppressors of polyQ aggregation in yeast, 75Q-TubU reporter (AID 1593); details: Yeast 75Q polyglutamine aggregation reporter
# [4] = rescue of polyQ-huntingtin neuronal dysfunction in worms, whole organism, C. elegans mechanosensory neurons, N-terminal huntingtin (AID 1599); details: touch response, stronger effect = higher value
# [5] = inhibitors of mitochondrial cytochrome c release, biochemical, purified mitochondria (AID 1603); details: stronger effect = lower value;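 note: mouse liver mitochondria challenged with calcium chloride; signal normalized to the plate average as 100%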
# [6] = inhibitors of polyQ protein aggregation (AID 1604); details: polyglutamine-induced protein aggregation inhibition assay; stronger effect = higher value; tested at 2.5 µM
# [7] = enhancers of glutamate uptake in motor neurons, MN-1 cell line (AID 1612); details: MN-1 motor neuron cells, stronger effect = higher value;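 note: tested at 1 µM final; 0% = mean of DMSO vehicle wells on each plate; positive means more glutamate uptake than control and negative means less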
# [8] = reducers of polyQ inclusions in PC12 cells, cell-based, NGF-treated PC12, GFPQ80 (AID 1614); details: PC12 NGF-treated GFP-polyQ80 inclusion reduction;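 note: lower means fewer inclusions and 0 means no inclusions at all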
# [9] = suppressors of polyglutamine aggregation in yeast, 75Q-TubH (AID 1616); details: S. cerevisiae 75Q-TubH polyglutamine aggregation suppression; stronger effect = higher value
# [10] = hESC survival regulators, cell-based (AID 493140); details: human embryonic stem cell survival screen; stronger effect = higher value;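 note: cells exposed to compounds for four days before counting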
# [11] = liver-stage malaria parasite growth inhibition, primary screen, cell-based, HepG2, luciferase luminescence, HepG2 viability (AID 624349; in the data active = parasite load remaining mostly below about 12%, no sharp cut-off; inactive = mostly above about 10%;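 note: 100% = mean of DMSO negative control wells on the same plate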); details: P. berghei liver stage in HepG2, luciferase luminescence, concentration not given here; parasite load remaining: stronger effect = lower value; viability: measured here: HepG2 viability without parasites
# [12] = target: 6-phosphogluconate dehydrogenase, decarboxylating (Homo sapiens) (UniProt P52209); test: 6PGD enzyme inhibitors, primary screen, biochemical, human, recombinant enzyme, NADPH absorbance (AID 1159550;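 active = at least 20% inhibition of 6-phosphogluconate dehydrogenase activity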); details: recombinant 6PGD, NADPH absorbance 341 nm; at 10 µM; stronger effect = higher value
# Chain of 6-phosphogluconate dehydrogenase, decarboxylating (Homo sapiens) (P52209 whole entry, looked up): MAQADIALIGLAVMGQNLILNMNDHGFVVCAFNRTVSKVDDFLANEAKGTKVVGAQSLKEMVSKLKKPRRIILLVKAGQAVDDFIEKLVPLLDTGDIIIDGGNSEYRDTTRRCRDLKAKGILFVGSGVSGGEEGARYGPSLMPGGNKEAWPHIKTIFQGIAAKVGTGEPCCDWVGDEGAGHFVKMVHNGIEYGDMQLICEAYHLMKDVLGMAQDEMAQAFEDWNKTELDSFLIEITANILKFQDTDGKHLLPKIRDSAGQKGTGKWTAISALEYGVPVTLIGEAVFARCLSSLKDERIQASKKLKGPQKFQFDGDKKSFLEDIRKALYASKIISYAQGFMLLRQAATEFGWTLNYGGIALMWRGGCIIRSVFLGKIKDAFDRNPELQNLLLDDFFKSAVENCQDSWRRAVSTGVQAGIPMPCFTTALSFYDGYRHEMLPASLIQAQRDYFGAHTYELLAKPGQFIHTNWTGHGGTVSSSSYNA
# [13] = differential killing of epithelial or mesenchymal cells, primary screen, imaging, PC-3E GFP, TEM4-18 mCherry, co-culture (AID 1345086;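 active = compounds killing one labelled cell type while sparing the other, by normalised counts and ratio limits, not self-fluorescent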;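 for all read-outs here: cells exposed to compound for 72 h before imaging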;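 for red/green cell ratio (normalised): normalised mesenchymal count divided by normalised epithelial count so high means epithelial killing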); details: imaging cell counts, at 1 µM; for red/green cell ratio (normalised): actives lie on both sides
# [14] = system: Aerobactin synthetase IucA (Klebsiella pneumoniae hvKP1); test: Biochemical IucA enzyme inhibition primary screen of the Spectrum library (AID 1346200); details: malachite green pyrophosphate, A620, at 8 µM, stronger effect = lower value;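 note: 100% = wells without compound and 0% = wells lacking enzyme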
# [15] = sensitizers of A549 cells to miR-34 induction, primary screen, imaging, A549 dox-inducible miR-34, nuclei and caspase counts (AID 1347080;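 active = compounds whose cell count with miR-34 switched on is under 0.7 times the count with it off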); details: A549 miR-34 inducible, Hoechst nuclei count, 48 h
# [16] = target: Mitogen-activated protein kinase 7 (Homo sapiens) (UniProt Q13164); test: ERK5 transactivation activators in reporter cells, primary screen, cell-based, HTS (AID 1508626;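 active = luciferase signal above three times the same-plate solvent-only control wells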;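 note: luciferase driven by Gal4-ERK5 fusion binding five Gal4 sites before minimal TATA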); details: HeLa Gal4-ERK5 transactivation, 18 h, at 5 µM, stronger effect = higher value
# Chain of Mitogen-activated protein kinase 7 (Homo sapiens) (Q13164 whole entry, looked up, the tested form may be a part): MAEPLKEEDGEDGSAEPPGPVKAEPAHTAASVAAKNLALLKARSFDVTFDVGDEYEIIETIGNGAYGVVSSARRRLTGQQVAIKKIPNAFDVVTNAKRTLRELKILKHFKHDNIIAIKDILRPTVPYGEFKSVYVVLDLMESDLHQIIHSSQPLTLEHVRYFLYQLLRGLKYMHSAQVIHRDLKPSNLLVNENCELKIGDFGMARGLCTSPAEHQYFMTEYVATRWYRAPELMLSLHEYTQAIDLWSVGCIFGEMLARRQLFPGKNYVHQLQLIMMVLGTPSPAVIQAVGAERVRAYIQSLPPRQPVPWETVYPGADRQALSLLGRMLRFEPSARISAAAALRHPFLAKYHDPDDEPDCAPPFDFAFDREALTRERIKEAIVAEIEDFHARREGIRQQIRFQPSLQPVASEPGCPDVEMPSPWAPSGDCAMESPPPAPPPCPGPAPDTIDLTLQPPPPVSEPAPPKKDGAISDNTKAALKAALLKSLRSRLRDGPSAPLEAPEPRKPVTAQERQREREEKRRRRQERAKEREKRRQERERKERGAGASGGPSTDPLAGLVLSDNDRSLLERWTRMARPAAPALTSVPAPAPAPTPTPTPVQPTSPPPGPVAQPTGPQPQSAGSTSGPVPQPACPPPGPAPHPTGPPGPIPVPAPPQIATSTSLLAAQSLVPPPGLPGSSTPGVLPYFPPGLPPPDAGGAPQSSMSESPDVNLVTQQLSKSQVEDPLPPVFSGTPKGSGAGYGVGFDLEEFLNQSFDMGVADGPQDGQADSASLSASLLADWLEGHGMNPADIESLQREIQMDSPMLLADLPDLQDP
# [17] = circadian clock period modulators, cell-based, LOPAC library, luminescence reporter (AID 2774); details: circadian reporter cells, at 7 µM, actives lie on both sides;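 note: values are relative to mean of DMSO wells on each plate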
# [18] = system: Hepatitis C virus NS3 helicase; test: HCV NS3 helicase inhibitors, primary screen, biochemical, fluorescence polarization, LOPAC1280 library (AID 687035; in the data active = inhibition above about 37%); details: Purified HCV NS3 helicase, Cy5-dT15 ssDNA binding fluorescence polarization; stronger effect = higher value; concentration not given here
# [19] = Cy5 fluorescence quenching or enhancement artefacts, artefact control for HCV NS3 helicase inhibitor project, biochemical, LOPAC1280 (AID 687037); details: Cy5-DNA-NS3h complex fluorescence interference counterscreen
# [20] = system: Aerobactin synthetase IucA (Klebsiella pneumoniae, hypervirulent); test: IucA enzyme inhibition, biochemical, LOPAC library, absorbance readout (AID 1346212); details: IucA enzyme assay, absorbance (OD) readout; stronger effect = lower value;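 tested at 8 µM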;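 note: 100% = no compound wells and 0% = no enzyme wells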
# [21] = phospholipid biosynthesis inhibitors in animal cells, primary screen, cell-based, LOPAC library, screen 4 (AID 1347384); details: phospholipid biosynthesis inhibition screen, at 10 µM
# [22] = viability rescue of complex I mutant cybrids, primary screen, cell-based, galactose medium, ATP luminescence (AID 1645843;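 active = z-score of at least 1.8 in each of two replicates, scored against plate mean and spread of sample wells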;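 note: positive z means more ATP and so rescue of galactose-driven cybrid death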); details: complex I mutant cybrid cells, 72 h, stronger effect = higher value
# [23] = measured here: epithelial PC-3E GFP cell survival
# [24] = measured here: mesenchymal TEM4-18 mCherry cell survival
# [25] = measured here: relative caspase fold change +Dox/-Dox
# [26] = measured here: total cells with miR-34 induction, stronger effect = lower value
# [27] = measured here: total cells without miR-34 induction
# [28] = counts scaled to control wells, 1 = unselective
compound,measurement,setting,value
COc1ccc2c3c([nH]c2c1)C(C)=NCC3,fluorescence slope change,[1],7.9% (inactive)
same,inhibition,[2],-62.4%
same,score,[3],1.32
same,rescue above control,[4],-1.53
same,cytochrome c release ratio,[5],0.94
same,inhibition of aggregation,[6],51%
same,glutamate uptake change,[7],48%
same,inclusion score,[8],2
same,aggregation suppression score,[9],0.883
same,survival,[10],6 (inactive)
same,parasite load remaining,[11],83.9% (inactive) and 28.8% (inactive) and 84.4% (inactive)
same,viability,[11],103% and 71.6% and 83.5%
same,inhibition,[12],-10.2% (inactive)
same,red/green cell ratio (normalised),[13],0.92 (inactive)
same,normalised cell number,[13]; [23],1.06
same,normalised cell number,[13]; [24],0.98
same,activity remaining,[14],124% (inactive)
same,fold change,[15]; stronger effect = lower value,0.95 (inactive)
same,fold change,[15]; [25],1.3
same,cell count,[15]; [26],8720
same,cell count,[15]; [27],9180
same,luciferase signal,[16],68 AU (inactive)
NCCc1c[nH]c2ccccc12,inhibition,[2],21.6%
same,score,[3],1.14
same,rescue above control,[4],-4.06
same,cytochrome c release ratio,[5],0.68
same,inhibition of aggregation,[6],21.6%
same,glutamate uptake change,[7],6.97%
same,inclusion score,[8],2
same,aggregation suppression score,[9],1.32
same,period change,[17],0.085 h (inactive)
same,parasite load remaining,[11],148% (inactive)
same,viability,[11],88.3%
same,inhibition,[18],0% (inactive)
same,fluorescence ratio (interference),[19],1 (inactive)
same,inhibition,[12],-12.7% (inactive)
same,red/green cell ratio (normalised),[13],1.06 (inactive)
same,normalised cell number,[13]; [23],0.86
same,normalised cell number,[13]; [24],0.92
same,activity remaining,[14],113% (inactive)
same,remaining activity,[20],89.5% (inactive)
same,fold change,[15]; stronger effect = lower value,1.02 (inactive)
same,fold change,[15]; [25],1.42
same,cell count,[15]; [26],9290
same,cell count,[15]; [27],9110
same,outcome,[21],inactive
same,luciferase signal,[16],44 AU (inactive)
same,z-score,[22],0.19 (inactive)
O=C(O)CC[N+](=O)[O-],period change,[17],-0.005 h (inactive)
same,inhibition,[18],-3% (inactive)
same,fluorescence ratio (interference),[19],1 (inactive)
same,inhibition,[12],-4.59% (inactive)
same,red/green cell ratio (normalised),[13],1.06 (inactive)
same,normalised cell number,[13]; [23],0.86
same,normalised cell number,[13]; [24],0.91
same,activity remaining,[14],105% (inactive)
same,remaining activity,[20],116% (inactive)
same,fold change,[15]; stronger effect = lower value,1.06 (inactive)
same,fold change,[15]; [25],2.1
same,cell count,[15]; [26],10800
same,cell count,[15]; [27],10200
same,outcome,[21],inactive
same,luciferase signal,[16],152 AU (inactive)
same,z-score,[22],-0.29 (inactive)
COc1ccc(/C=C/c2cc(O)cc(O)c2)cc1,inhibition,[12],16.8% (inactive)
same,red/green cell ratio (normalised),[13],1.08 (inactive)
same,normalised cell number,[13]; [23],0.95
same,normalised cell number,[13]; [24],1.03
same,activity remaining,[14],103% (inactive)
same,luciferase signal,[16],176 AU (inactive)
CC(=O)CC1CCCCN1 (configuration not stated),inhibition,[12],16.3% (inactive)
same,red/green cell ratio (normalised),[13]; [28],1.09 (inactive)
same,normalised cell number,[13]; [23],0.99
same,normalised cell number,[13]; [24],1.09
same,activity remaining,[14],107% (inactive)
same,luciferase signal,[16],48 AU (inactive)
COc1cccc(C=O)c1OC,inhibition,[12],7.48% (inactive)
same,red/green cell ratio (normalised),[13]; [28],1.04 (inactive)
same,normalised cell number,[13]; [23],0.98
same,normalised cell number,[13]; [24],1.02
same,activity remaining,[14],93.4% (inactive)
same,luciferase signal,[16],60 AU (inactive)
